Hits are enriched below; roughly 4.3% of the tested compounds scored in any of these assays.
rCAG binder = r(CAG) repeat RNA binding. TO-PRO-1 dye displacement fluorescence. hit rate 1.3% among 370,000. inhibition, % at 3 µM. AID 651821;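 active means inhibition above the plate cutoff, the mean of all test compounds on that plate plus 3 SD, cut at about 35% in these data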;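 further: 0% = DMSO alone and 100% = 100 µM mitoxantrone as full dye displacement; higher means more dye released from RNA so lower well fluorescence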
NadD inh = blocks S. aureus nicotinate mononucleotide adenylyltransferase; inhibition, % at 20 µM; purified NadD enzyme, colorimetric absorbance read-out; hit rate 0.78% among 360,000; in the data active means inhibition above about 26%
NR3A LBD binder = modulates the human NR3A ligand-binding domain; NR3A LBD differential scanning fluorimetry, Tm shift; 0% = protein alone, 100% = glycine-bound protein; hit rate 2.5% among 340,000; AID 1259313; Tm shift relative to glycine control, % at 25 µM;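 active means melting temperature shift of at least 10% of the positive control shift, at one fixed dose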
FAS-TE inh = inhibitors of human fatty acid synthase thioesterase domain | recombinant FAS-TE, OMFH fluorogenic substrate, fluorescence endpoint | hit rate 0.67% among 360,000 | P49327 | inhibition, % at 15 µM;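 active means compounds whose normalised, plate-corrected inhibition of enzyme fluorescence in the single-dose primary screen is 50% or more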;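 further: 0% = DMSO with enzyme and 100% = substrate without enzyme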
Target sequence (P49327 whole entry, looked up, the tested form may be a part): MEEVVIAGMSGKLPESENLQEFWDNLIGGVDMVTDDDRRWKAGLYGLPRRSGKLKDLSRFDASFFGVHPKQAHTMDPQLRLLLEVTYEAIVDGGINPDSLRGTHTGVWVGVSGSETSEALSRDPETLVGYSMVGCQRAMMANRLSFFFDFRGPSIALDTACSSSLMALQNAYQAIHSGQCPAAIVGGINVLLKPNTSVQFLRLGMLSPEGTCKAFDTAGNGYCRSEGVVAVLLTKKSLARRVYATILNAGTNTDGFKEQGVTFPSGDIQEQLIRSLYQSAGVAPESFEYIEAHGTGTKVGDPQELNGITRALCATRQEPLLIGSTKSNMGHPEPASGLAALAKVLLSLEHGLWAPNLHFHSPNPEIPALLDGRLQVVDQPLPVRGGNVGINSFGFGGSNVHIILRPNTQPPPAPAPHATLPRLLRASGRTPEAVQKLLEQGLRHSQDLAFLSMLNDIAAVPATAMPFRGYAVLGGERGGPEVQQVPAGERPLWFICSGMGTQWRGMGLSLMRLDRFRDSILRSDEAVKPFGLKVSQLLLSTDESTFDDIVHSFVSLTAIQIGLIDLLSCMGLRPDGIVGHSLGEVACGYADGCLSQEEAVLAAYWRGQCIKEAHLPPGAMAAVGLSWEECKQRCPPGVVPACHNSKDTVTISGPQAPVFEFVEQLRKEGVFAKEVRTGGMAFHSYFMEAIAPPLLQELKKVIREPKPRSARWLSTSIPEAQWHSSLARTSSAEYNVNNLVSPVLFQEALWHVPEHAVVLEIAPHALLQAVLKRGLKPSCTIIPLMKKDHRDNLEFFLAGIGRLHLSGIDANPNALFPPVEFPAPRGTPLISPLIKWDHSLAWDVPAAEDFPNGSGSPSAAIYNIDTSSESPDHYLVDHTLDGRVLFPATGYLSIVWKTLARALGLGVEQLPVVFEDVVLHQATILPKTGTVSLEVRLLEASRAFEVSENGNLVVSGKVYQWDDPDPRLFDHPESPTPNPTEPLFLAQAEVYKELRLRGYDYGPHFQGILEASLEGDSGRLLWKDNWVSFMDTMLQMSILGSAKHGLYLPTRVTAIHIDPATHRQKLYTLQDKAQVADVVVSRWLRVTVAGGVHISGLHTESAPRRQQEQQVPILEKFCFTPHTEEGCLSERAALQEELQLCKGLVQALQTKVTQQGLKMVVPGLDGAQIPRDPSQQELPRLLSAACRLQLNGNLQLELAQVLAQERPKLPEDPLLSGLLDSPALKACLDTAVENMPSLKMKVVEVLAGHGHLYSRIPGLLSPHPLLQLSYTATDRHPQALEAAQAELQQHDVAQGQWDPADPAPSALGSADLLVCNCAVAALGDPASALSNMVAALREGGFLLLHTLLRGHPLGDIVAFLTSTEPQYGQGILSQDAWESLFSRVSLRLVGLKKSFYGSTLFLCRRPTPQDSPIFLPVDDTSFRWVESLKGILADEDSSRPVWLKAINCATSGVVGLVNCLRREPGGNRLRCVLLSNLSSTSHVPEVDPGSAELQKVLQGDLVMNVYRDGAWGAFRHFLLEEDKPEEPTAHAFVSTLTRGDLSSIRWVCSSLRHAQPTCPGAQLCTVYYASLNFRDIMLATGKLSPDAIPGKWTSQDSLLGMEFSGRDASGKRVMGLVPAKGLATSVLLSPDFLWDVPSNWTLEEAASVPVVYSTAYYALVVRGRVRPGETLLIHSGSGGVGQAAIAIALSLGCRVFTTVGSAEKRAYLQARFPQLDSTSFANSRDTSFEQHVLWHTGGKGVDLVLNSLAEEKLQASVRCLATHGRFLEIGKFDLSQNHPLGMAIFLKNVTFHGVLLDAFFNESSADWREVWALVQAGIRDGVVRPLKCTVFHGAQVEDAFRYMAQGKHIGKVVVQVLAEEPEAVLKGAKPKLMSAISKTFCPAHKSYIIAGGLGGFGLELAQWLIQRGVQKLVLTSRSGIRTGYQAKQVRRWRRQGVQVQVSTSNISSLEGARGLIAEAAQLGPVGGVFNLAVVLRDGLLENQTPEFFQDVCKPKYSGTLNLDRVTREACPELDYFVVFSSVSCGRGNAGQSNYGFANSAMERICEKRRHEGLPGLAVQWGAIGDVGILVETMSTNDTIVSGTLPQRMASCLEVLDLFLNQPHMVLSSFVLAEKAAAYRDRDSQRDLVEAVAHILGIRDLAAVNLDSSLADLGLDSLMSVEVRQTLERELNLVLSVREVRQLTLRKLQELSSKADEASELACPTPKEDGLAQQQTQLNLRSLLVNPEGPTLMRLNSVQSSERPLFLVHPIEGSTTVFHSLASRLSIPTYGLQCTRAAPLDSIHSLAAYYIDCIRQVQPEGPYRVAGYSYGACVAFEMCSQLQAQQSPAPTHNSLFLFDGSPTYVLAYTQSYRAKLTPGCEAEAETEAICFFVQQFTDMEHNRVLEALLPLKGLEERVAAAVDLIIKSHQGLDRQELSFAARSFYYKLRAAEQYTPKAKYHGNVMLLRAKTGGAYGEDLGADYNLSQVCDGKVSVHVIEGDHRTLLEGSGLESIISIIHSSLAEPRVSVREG
Starred values were filed as active, the others as inactive; · = no result given.

SMILES | rCAG binder | NadD inh | NR3A LBD binder | FAS-TE inh
Cc1c(C(=O)Nc2ccc(F)c(F)c2)oc2ccc(S(=O)(=O)N3CCCCC3)cc12 | -2 | 5 | 31* | 38
CC(=O)Nc1ccc(S(=O)(=O)Nc2nc3ccccc3s2)cc1 | 8 | -4 | -8 | -9
CCN(C[C@H]1N[C@@](CC)(C(=O)OC)[C@H]2C(=O)N(C)C(=O)[C@@H]12)S(=O)(=O)c1ccc(C(C)(C)C)cc1 | -2 | 5 | 18* | -9
O=C(Nc1ccc2ccccc2c1)c1cn(-c2ccccc2)nc1-c1cccs1 | 25 | 8 | 25* | 30
COc1cccc(N=Nc2ccc(O)c3ncccc23)c1 | 18 | 34* | -2 | 8
CCc1c(-c2cccc(OC)c2)ncn1CCc1ccccc1OC | -3 | · | · | ·
COc1cc(N=c2ssnc2Cl)c(OC)cc1Cl | 6 | 0 | 19* | -12
Cc1ccc(C(=O)N2CCC(Oc3cccnc3)CC2)cc1 | -1 | · | · | ·
Cc1cc(NS(=O)(=O)c2ccc(NC(=O)c3ccc(Cl)cc3Cl)cc2)no1 | 11 | -4 | 0 | -3
CN(C)/C=C1/Sc2ccccc2C1=O | 3 | 7 | 1 | -11
CC(OC(=O)C1=COCCO1)C(=O)NC1(C#N)CCCCC1 (stereo unspecified) | 0 | 2 | 11* | -4
COc1ccc(C(=O)OCCN2CCN(C3CN(Cc4cn(Cc5ccccc5C(F)(F)F)nn4)S(=O)(=O)C3)CC2)cc1OC (stereo unspecified) | 0 | · | · | ·
O=C(Nc1nc(-c2ccc(Cl)s2)cs1)c1ccccc1 | 8 | -10 | 15* | 32
CC(=O)c1cccc(NC(=O)Nc2ccc3c(c2)OCO3)c1 | 1 | -1 | 13* | -5
CCN1CCC(O)(/C=C/c2ccc(C(C)C)cc2)C(C(=O)/C=C/c2ccc(C(C)C)cc2)C1 (stereo unspecified) | -1 | 10 | 24* | 0
Cc1cccc(C(=O)Nc2nc3ncccn3c2-c2ccc(C(F)(F)F)cc2)c1 | 4 | · | · | ·
CC(C)(O)CC[C@@H](O)[C@](C)(O)C1CC[C@@]2(O)C3=CC(=O)[C@@H]4C[C@@H](O)[C@@H](O)C[C@]4(C)C3CC[C@]12C (stereo partly specified) | -3 | 1 | 10* | -5
COc1cc2nc(NC(=O)c3ccco3)sc(=O)c2cc1OC | 2 | -4 | 15* | -3
O=C(CSc1nc2[nH]c(=O)cc(O)c2s1)Nc1cc(Cl)cc(Cl)c1 | 28 | -3 | 5 | -5
Cc1ccccc1N1CCN(C2=NC(=O)/C(=C/c3cn[nH]c3-c3ccccc3)S2)CC1 | 1 | 41* | -4 | -9
COc1ccc(C2CC(c3ccc(Br)cc3)=NN2C(=S)Nc2ccccc2)cc1 (stereo unspecified) | 1 | 6 | 11* | 26
CCCCCC(=O)Nc1cccc(C2=NOC3(C2)C[C@@H](C(N)=O)N(C(=O)Cc2ccc([N+](=O)[O-])cc2)C3)c1 (stereo partly specified) | 2 | 9 | -4 | 9
N#CCc1ccc(NC(=O)Nc2cccc3ccccc23)cc1 | · | -6 | 21* | -4
COC(=O)N[C@H]1CC=C[C@@H]1Cc1cccc(Oc2ccccc2)c1 | 1 | · | · | ·
COc1ccc(CN2C/C(=C/C3=CCCCC3)N(C(=O)OCc3ccccc3)C2=N)c(OC)c1 | 6 | · | · | ·
SMILES | rCAG binder | NadD inh | NR3A LBD binder | FAS-TE inh
N#Cc1ccc(-c2cccnc2)nc1SCc1ccc(Cl)c(Cl)c1 | 0 | 9 | 9 | 42
CCOC(=O)c1cc(CC)sc1NC(=O)c1cc(OCC)c(OCC)c(OCC)c1 | -1 | -6 | 11* | 27
C[C@H](CO)N1C[C@H](C)[C@@H](CN(C)S(C)(=O)=O)Oc2c(NC(=O)Nc3ccc(C(F)(F)F)cc3)cccc2C1=O | 13 | -6 | -10 | 24
O=C(N/N=C/c1c[nH]c2ccccc12)c1cc(Cl)ccc1O | 8 | -1 | 36* | 1
CCOc1cccc(OCCOCCNC(C)(C)C)c1 | 2 | 4 | 16* | 0
S=c1nc2[nH]c3ccccc3c2n[nH]1 | 2 | 0 | 20* | -3
O=S1(=O)c2ccc(Br)cc2OC[C@H](Cc2ccccc2)N1Cc1cn(CCC2OCCO2)nn1 | 3 | · | · | ·
O=C(c1ccc(S(=O)(=O)NCc2ccco2)cc1)N1CCN(c2ccc(F)cc2)CC1 | 4 | 3 | -2 | 4
CCCCCCC#Cc1cncc(C(=O)NNC(=O)Nc2cc(Cl)cc(Cl)c2)c1 | 4 | 13 | 16* | 4
COc1ccccc1Nc1nc(-c2ccc3c(c2)NC(=O)CO3)cs1 | 14 | 7 | 32* | 24
COc1ccc(-c2csc(Nc3ccc(C)cn3)n2)cc1 | 6 | -1 | 16* | 18
O=c1oc2ccccc2cc1-c1nc2c(s1)CCc1ccccc1-2 | 11 | 13 | -3 | 20
Nc1nonc1-n1nnc(C(=O)N/N=C/c2ccc(OCc3ccc(F)cc3)cc2)c1COc1ccccc1 | 1 | 25 | 26* | 6
Cc1ccc(NC(=O)Nc2nc3ccc(S(C)(=O)=O)cc3s2)cc1 | 29 | 3 | 28* | -10
O=C(N/N=C/c1ccncc1)c1cccs1 | · | -7 | -1 | -5
S=C(Nc1ccc(Oc2ccccc2)cc1)NC1CCCCCC1 | 2 | 4 | 11* | 14
COc1ccc(NC(=O)NNC(=O)COc2ccc3ccccc3c2)cc1OC | 2 | -1 | 16* | -8
Cc1ccc(C=NNC(=O)CSc2nc3sc4c(c3c(=O)n2-c2ccccc2)CCCC4)s1 | 11 | · | · | ·
C/C(N)=C(/C#N)C(=O)CSc1nc2cc(Cl)ccc2s1 | 15 | 1 | -7 | 12
CC(=O)Nc1ccc(NC(=O)c2ccc(C)c(S(=O)(=O)Nc3cccc(C)c3)c2)cc1 | 15 | -4 | 0 | 3
COc1ccc(C(=O)C(C)OC(=O)c2cccc(S(=O)(=O)Nc3cc(Cl)c(OC)cc3OC)c2)cc1 (stereo unspecified) | · | 6 | -20 | 57*
Cc1ccc(C(C)NC(=O)/C(C#N)=C\c2c(C)[nH]c3ccccc23)cc1 (stereo unspecified) | 17 | -4 | 17* | 23
CC1(c2nnnn2C2CCCCC2)CSCC(=O)N1CCc1ccc(O)cc1 (stereo unspecified) | 3 | · | · | ·
C[C@H]1[C@@H](c2ccccc2)Oc2ccc(Cl)cc2S(=O)(=O)N1Cc1ccc(Cl)cc1 | 6 | · | · | ·
CCc1ccc(NC(=O)CSc2nc3n[nH]c(C)c3c(=N)n2-c2cccc(OC)c2)cc1 | 8 | 8 | 23* | 1
SMILES | rCAG binder | NadD inh | NR3A LBD binder | FAS-TE inh
CCCCC(=O)NC(=S)Nc1ccc(NC(=O)C(C)C)c(OC)c1 | -7 | -6 | -5 | -1
Cc1cccc(OCC(=O)Nc2cc(NC(=O)COc3cccc(C)c3C)cc(C(=O)O)c2)c1C | 5 | 12 | -5 | 12
Cc1nc2cc(C(=O)N3CCN(C(=O)OCc4ccccc4)CC3)ccc2n1C1CCCC1 | 0 | · | · | ·
CCN(CC)CCNC(=O)c1cc([N+](=O)[O-])c(N(C)C)cc1OC | -3 | -3 | -2 | -1
C[C@@H]1COc2cccc(NCCO)c2S(=O)(=O)N1 | 0 | · | · | ·
O=C(O)CSc1cc(NS(=O)(=O)c2ccc(Cl)cc2)c2ccccc2c1O | 37* | 4 | -17 | 7
COC(=O)c1c(C)oc2ccc(N(C(=O)Oc3ccccc3)S(=O)(=O)c3ccc(Cl)c([N+](=O)[O-])c3)cc12 | · | 31* | 1 | 30
CN1CCN(c2ccc(NC(=O)c3cc([N+](=O)[O-])ccc3N3CCOCC3)cc2)CC1 | -3 | -6 | 3 | 0
Cn1c2ccccc2c2cc(/C=N/NC(=O)c3ccc(N)cc3)ccc21 | 17 | 0 | 17* | -2
